Hits are enriched below; roughly 7.9% of the tested compounds scored in any of these assays.
HCMV inh = blocks human cytomegalovirus replication; HFF cells, HCMV-luciferase reporter, 72 h; hits give low values; activity change, negative = inhibition, % at 57.5 µM; actives 4.5% (n = 410,000); AID 1259415; in the data active = activity change below about -60%; inconclusive = no clear call, values can overlap the other calls; inactive = above about -39%
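Cell-based, HFFs, 1000 cells/well, 16 h 37C; cpds in DMSO + HCMV-luc, MOI 1 PFU/cell; 72 h 37C; OneGlo luminescence after 5 min RT; norm. to buffer vs Salinomycin 10uM.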
Lassa entry inh = Lassa virus entry inhibition. Lassa virus pseudotype entry inhibition, cell reporter. Potency, µM (top dose mostly 37.9 µM), inactives show top-dose activity change, negative = inhibition, usual class: inhibitors. actives 1.2% (n = 300,000). AID 540256; calls by dose curve; tested in HEK293 cells; also: potency is read from the fitted curve at half-maximal effect; nearly all actives have a fitted effect of over 50% in size
FMDV antiviral = blocks foot and mouth disease virus; FMDV antiviral cell-based qHTS; Potency, µM (highest dose often 57.9 µM), for inactives: top-dose activity change, negative = inhibition, most hits filed as inhibitors; actives 1.2% (n = 410,000); AID 1159524; calls by dose curve; tested in HEK293T cells; also: read-out not given here; potency is read from the fitted curve at half-maximal effect; nearly all actives have a fitted effect of over 45% in size
HCV inhibitor = HCV inhibition. actives 3.4% (n = 340,000). Huh7.5.1 HCVcc-Cre infection, luciferase reporter, 44 h. Potency, µM (titrated, usually from 41.8 µM), for the others: at the top dose activity change, negative = inhibition, usual class: inhibitors. AID 651820; active = well fitted inhibition curve with a large enough effect; inconclusive = small, poorly fitted or top-dose-only effect, or another doubt; inactive = no such curve, though single readings can be large or run the other way; also: potency is read from the fitted curve at half-maximal effect
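Cells seeded at 1,000/well and cultured 4 h, then compounds added followed by HCVcc-Cre virus (~0.5 moi). After 44 h further culture, luciferase substrate was added, plates held 15 min at room temperature, and luminescence read for 15 sec.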
Marburg entry inh = blocks Marburg virus binding to or entry into cells; Marburg virus pseudotyped entry inhibition, cell reporter; Potency, µM (doses to about 37.8 µM), for the others: top-dose activity change, negative = inhibition, actives largely listed as inhibitors; actives 1.8% (n = 300,000); AID 540276; calls by dose curve; tested in HEK293 cells; also: potency is read from the fitted curve at half-maximal effect
Numbers without * were called inactive; ? = inconclusive; / = no result shown; [ ] = another dose, or the depositor's remark. % is scaled to controls: 0 for no effect and ±100 for the full control effect.

SMILES	HCMV inh	Lassa entry inh	FMDV antiviral	HCV inhibitor	Marburg entry inh
Cc1ccc(C2C(=O)N(C3CCCCCC3)CC(=O)N2CCC2=CCCCC2)cc1 (stereo not given)	-63*	?	-15%	/	/
COc1ccccc1Nc1c2c(nc3ccccc13)CCC2	-68*	?	-26%	?	?
Cc1ccc(C2Oc3ccccc3C3=C2C(c2cccs2)n2ncnc2N3)cc1 (stereo not given)	-14	?	0%	13µM*	?
CCc1cc(-c2nnn(CCC3COCCO3)c2CC)ccc1-c1cn(CCc2c[nH]c3ccccc23)nn1 (stereo not given)	-80*	/	0%	/	/
CCOC(=O)C(CC)(CC)C(=O)/C=C/c1ccc(Br)cc1	-106*	-10%	?	?	3%
CCOC(=O)c1c(S(=O)(=O)N2CCCC(C(=O)Nc3cccc(CC)c3)C2)c(C)n(CC)c1C (stereo not given)	-26	3%[46.1 µM]	-13%	/	/
Cc1ccccc1NS(=O)(=O)c1ccc2[nH]cc(C(=O)NC(C)c3ccccc3)c(=O)c2c1 (stereo not given)	-20	-19%[46.1 µM]	-1%	/	/
COC1=C(N)C(=O)c2nc(-c3nc(C(=O)O)c(C)c(-c4ccc(OC)c(OC)c4O)c3N)ccc2C1=O	/	0.082µM*	4µM*	0.32µM*	0.058µM*
COc1cc(C2Nc3ccc4ncccc4c3C3=C2C(=O)CC(C)(C)C3)cc(OC)c1O (stereo not given)	-83*	-13%	33%	-1%	-5%
O=C(Nc1cc(Cl)ccc1Cl)c1cc2nc(-c3ccc4c(c3)OCO4)cc(C(F)(F)F)n2n1	13	8%[46.1 µM]	-19%	/	3%[46.1 µM]
Cc1cc2cc(C)c3nnc(SCc4ccccn4)n3c2cc1C	-65*	9%	-35%	?	1%
COC(=O)c1sc2ncccc2c1OCc1ccc(Cl)cc1	-31	-9%	13%	-6%	8.2µM*
C=CCN1C(=O)CC[C@@]23C1=NC(C(=O)OC)=C(C(=O)OC)[C@@H]2N(CC=C)c1ccccc13	/	/	/	/	-3%[14.2 µM]
Cc1cccc(NC(=O)Cn2c(=O)ccc3cc(S(=O)(=O)N4CCCC4)ccc32)c1C	-5	4%[46.1 µM]	0%	/	/
O=C(NNC1=NS(=O)(=O)c2ccccc21)c1ccc([N+](=O)[O-])cc1	-15	7.9µM*	-22%	13%	?
c1ccc2c(c1)CC/C2=N/Nc1nc2ccccc2[nH]1	-112*	?	-35%	?	?
COc1ccc(CNc2nc(-c3ccc(OC)c(OC)c3)cc(C(F)(F)F)n2)cc1	6	-11%[46.1 µM]	-8%	/	-17%[46.1 µM]
CCC(C)NCCCOc1ccc(Cl)cc1C(C)(C)C (stereo not given)	-10	8%	-2%	-26%	?
Cc1cccc(-n2cnc3c(sc4nc(N5CCOCC5)c5c(c43)CCCC5)c2=O)c1	?	?	?	18µM*	?
Cc1ccc(N2CCN(C(=O)c3cc(S(=O)(=O)N4CCCCC4)c[nH]3)CC2)c(C)c1	?	-8%[46.1 µM]	-16%	/	/
O=C(Nc1ccncc1)c1cccs1	-34	-7%	-16%	14%	2%[46.1 µM]
CC1=CC[C@@H](C)O[C@@]2(C1)C(=O)N(Cc1ccc(Br)cc1)c1ccccc12	/	?	/	/	14%[14.2 µM]
COc1ccc(NC(=O)CSc2ncc3c(n2)-c2cc(Cl)ccc2N(Cc2ccccc2F)S3(=O)=O)cc1	8	-11%[46.1 µM]	5%	/	/
CC1(CSc2ccccc2)CC(=O)N1 (stereo not given)	-79*	/	-4%	/	/
O=C(Cc1ccc(F)cc1)N1CCC(c2nc3c(nnn3Cc3ccc(Cl)cc3)c(=O)[nH]2)CC1	11	-17%[46.1 µM]	-25%	/	3%[46.1 µM]
SMILES	HCMV inh	Lassa entry inh	FMDV antiviral	HCV inhibitor	Marburg entry inh
O=C(CCCl)N1c2ccccc2C=Cc2ccccc21	-71*	/	-5%	?	/
Cc1cc(C)c(-c2cc(NC(=O)COC(=O)c3ccc(NC(=O)CC#N)cc3)n(-c3ccccc3)n2)cc1C	-24	-2%	-25%	-4%	-37%
COc1ccc(C(CCNC(C)c2ccccc2)c2ccc(F)cc2)cc1 (stereo not given)	?	?	31%	?	?
CC(=O)Nc1cccc(/C(C)=N/Nc2nc3ccccc3s2)c1	139	?	-42%	?	?
CSc1nnc(C(C)(C)C)c(=O)n1N/C=C1\C(=O)CCC2=C1CCCC2	/	/	/	/	3%[46.1 µM]
O=C(Nc1ccccc1N1CCCCC1)c1ccc([N+](=O)[O-])o1	-32	?	-16%	?	-16%
Cc1cccc(N2CCN(C(=O)C3CCN(c4nnc(-n5cccc5)s4)CC3)CC2C)c1 (stereo not given)	-5	-17%	16µM*	?	22%
O=c1cc(CSc2nnc(-c3cccs3)n2Cc2ccccc2)nc2sc3ccccc3n12	-93*	-26%	16µM*	?	?
C=C1CCC2[C@](C)(CO)[C@H](O)CC[C@@]2(C)[C@@H]1C/C=C1\C(=O)OC[C@H]1O (stereo not given in full)	-107*	/	?	?	/
CCc1ccc(NC(=O)Cn2cnc3nc4c(cc3c2=O)CCCC4)cc1	14	?	-5%	/	/
COc1cccc(NC(=O)CSc2nccn2-c2cccc(OC)c2)c1	38	-29%	-4%	-18%	?
O=c1c2oc3ccccc3c2n(Cc2ccccc2Cl)c(=O)n1Cc1ccc2c(c1)OCO2	-4	11%[46.1 µM]	-6%	/	/
Cc1cc(C)n(-c2nc(NCCN(C)C)c3c4c(sc3n2)CCCC4)n1	-82*	?	?	?	?
CC12CCC3c4ccc(OC(=O)N(CCCl)CCCl)cc4CCC3C1CCC2O (stereo not given)	9	5.6µM*	-30%	?	?
Cc1ccc(NC(=O)CN2C(=O)c3cccnc3Oc3ccc(Cl)cc32)cc1	0	?	-8%	/	/
CCS(=O)(=O)N1CC(=O)N(c2cccc(C)c2C)C(C)(C(=O)NC2CCCCCC2)C1 (stereo not given)	0	3%[46.1 µM]	8%	/	/
CCC(Oc1ccccc1)C(=O)Nc1ccc2oc(-c3ccc(OC)cc3)nc2c1 (stereo not given)	68	?	17%	/	?
CN(C)CC[C@@H](c1ccccc1)c1ccccn1	/	/	/	/	-8%
CCN(CC)S(=O)(=O)c1ccc(S(=O)(=O)N(Cc2ccccn2)Cc2ccco2)cc1	-23	?	/	10µM*	-12%
COc1ccc(CNC(=O)c2cn(Cc3ccc(OC(C)=O)cc3)c(=O)s2)cc1	7	/	-8%	/	/
COc1ccc(-c2cc(C(F)(F)F)nc(NC3CCCC3)n2)cc1OC	25	?	-18%	2.2µM*	?
Cc1cc(NC(=O)CSc2nc3c([nH]c4ccccc43)c(=O)n2-c2ccc(Cl)cc2)no1	32	?	0%	/	/

From PubChem BioAssay
